{
  "source": "PubChem BioAssay (NCATS)",
  "note": "Inconclusive results are not listed. Unmarked numbers belong to inactive results. Activity calls are given as the source filed them. Calls follow the shape of the dose curve; as a rule, active = well fitted cell-killing curve with a large enough effect; inconclusive = small, poorly fitted or top-dose-only effect; inactive = flat fitted curve, though single readings scatter. % is scaled to controls: 0 for no effect and ±100 for the full control effect; potency is read from the fitted curve at half-maximal effect.",
  "data": [
    {"assay": "qHTS of pediatric cancer cell lines to identify multiple opportunities for drug repurposing: Primary screen for control Hh wild type fibroblast cells (AID 1347106); also: nearly all actives have a fitted effect of over 55% in size;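 as to activity change, negative = cytotoxic: a drop in luminescence marks cytotoxicity and a rise apparent proliferation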", "conditions": "Hh wild-type fibroblast viability, CellTiter-Glo luminescence, 48 h; series mostly up to 46 µM; activity change, negative = cytotoxic: at the top concentration", "text": "Drug repurposing or repositioning has been offered as a strategy for drug development in oncology programs. This approach has special potential for childhood cancers and other rare or orphan diseases, where the expected return on new drug development has been a disincentive to pharmaceuticals.\nIn this project we exploit the poly-pharmacology of drugs to discover new indications via phenotypic screening of a panel of 19 well-characterized cell lines derived from solid tumors seen in children and adolescents. The goal is to identify approved drugs with previously unrecognized anticancer properties that has the potential to reveal new mechanisms and biological processes involved in carcinogenesis or drug resistance. We employed a titration-based paradigm (quantitative high-throughput screening or qHTS), where all compounds were tested at multiple concentrations for their effect on cell viability. Concentration-response curves (CRCs) were derived directly from the primary screen, and both potency and efficacy values were used to identify compounds with robust bioactivity profiles. We screened the NIH Chemical Genomics Center (NCGC) Pharmaceutical Collection (NPC) and Mechanism Interrogation Plate (MIPE) small molecule collections of approved and investigational compounds against these cell lines; and measured metabolically active cells after 48 hours of compound treatment as a proxy for cell viability.\nAssay Submitter: Nathalia J. Martinez, National Center for Advancing Translational Sciences, National Institutes of Health, Rockville, MD, USA; email: natalia.martinez@nih.gov\n[1] Shen, M et al. Quantitative high-throughput phenotypic screening of pediatric cancer cell lines identifies multiple opportunities for drug repurposing. Oncotarget 2017 Dec 19;9(4):4758-4772. PMID 29435139.\nThe cells were obtained from University of North Carolina (UNC), Pediatric Preclinical Testing Program (PPT), and Coriell Institute (CI).\nqHTS cell viability assay:\nCells were assayed in growth media at a density of 500-1,000 cells/well. Five microliters of cells were dispensed into 1,536-well, white, solid-bottom, TC-treated plates (Greiner Bio One) using a multidrop dispenser and incubated at 37 degrees C, 5% CO2, under a humidified atmosphere for 5 hours. Twenty-three nanoliters of compounds and controls (neutral control DMSO or positive control bortezomib at final concentration of 2.3 µM) were subsequently transferred by Kalypsys pintool. For primary screens, the MIPE collection was tested at 11-point dilutions (final concentrations range from 0.78 nM to 46 µM) and the NPC collection at 8-point dilutions (final concentrations range from 0.59 nM to 46 µM). Compounds tested in follow-up screens were assayed at 11-point dilutions. Cells were incubated for 48 hours, followed by addition of 3 µL of CellTiter-Glo (Promega). After a 15 min incubation at room temperature, samples were analyzed for luminescence intensity using a ViewLux High-throughput CCD imager equipped with clear filters.", "values": [
      {"compound": "NC(=O)c1cccc2cn(-c3ccc([C@@H]4CCCNC4)cc3)nc12", "activity change, negative = cytotoxic": "2.44%"},
      {"compound": "C=CC(=O)Nc1cccc(Oc2nc(Nc3ccc(N4CCN(C)CC4)cc3OC)ncc2Cl)c1", "activity change, negative = cytotoxic": "-23.5%"},
      {"compound": "CCCNC(=O)Nc1ccc(Oc2ncnc3cc(OC)c(OC)cc23)cc1Cl", "activity change, negative = cytotoxic": "-4.92%"},
      {"compound": "Cc1cc(Nc2nc(N[C@@H](C)c3ccc(F)cc3)c(C#N)cc2F)n[nH]1", "Potency": "14.8 µM (active)"},
      {"compound": "CCCCCCCCCC(=O)N[C@@H](Cc1c[nH]c2ccccc12)C(=O)N[C@H](CC(N)=O)C(=O)N[C@@H](CC(=O)O)C(=O)N[C@@H]1C(=O)NCC(=O)N[C@@H](CCCN)C(=O)N[C@@H](CC(=O)O)C(=O)N[C@H](C)C(=O)N[C@@H](CC(=O)O)C(=O)NCC(=O)N[C@H](CO)C(=O)N[C@@H]([C@@H](C)CC(=O)O)C(=O)N[C@@H](CC(=O)c2ccccc2N)C(=O)O[C@@H]1C", "activity change, negative = cytotoxic": "18.2%"},
      {"compound": "COc1ccc(C=Cc2cc(OC)c(OC)c(OC)c2)cc1O", "activity change, negative = cytotoxic": "-23.9%"},
      {"compound": "CNC(=O)c1ccc(-c2cnc3ncc(Cc4ccc5ncccc5c4)n3n2)cc1F", "activity change, negative = cytotoxic": "1.89%"},
      {"compound": "CC(C)c1ccccc1Cc1cc(C(=O)Nc2ccc(S(=O)(=O)c3ccccc3C(C)(C)C)cc2)c(O)c(O)c1O", "activity change, negative = cytotoxic": "-13.2%"},
      {"compound": "CCC(=C(c1ccccc1)c1ccc(OCCN(C)C)cc1)c1ccccc1", "activity change, negative = cytotoxic": "-1.75%"},
      {"compound": "CC1COC2(CCN(c3nc(=O)c4cc(C(F)(F)F)cc([N+](=O)[O-])c4s3)CC2)O1", "note": "(stereo not given)", "activity change, negative = cytotoxic": "10.5%"},
      {"compound": "CCc1cc2c(cc1N1CCC(N3CCOCC3)CC1)C(C)(C)c1[nH]c3cc(C#N)ccc3c1C2=O", "activity change, negative = cytotoxic": "3.62%"},
      {"compound": "O=C(O)CCCc1c[nH]c2ccccc12", "activity change, negative = cytotoxic": "0.323%"},
      {"compound": "CC1(C)O[C@@H]2C[C@@H]3[C@H]4C[C@@H](F)C5=CC(=O)C=C[C@]5(C)[C@@]4(F)[C@@H](O)C[C@]3(C)[C@]2(C(=O)CO)O1", "activity change, negative = cytotoxic": "-10%"},
      {"compound": "CCCCc1nc2cc(C=CC(=O)NO)ccc2n1CCN(CC)CC", "Potency": "16.6 µM (active)"},
      {"compound": "CCCn1c(=O)c2[nH]c(-c3cnn(Cc4cccc(C(F)(F)F)c4)c3)nc2n(CC)c1=O", "activity change, negative = cytotoxic": "-4.71%"},
      {"compound": "O=c1[nH]c(=O)n(C2CCCO2)cc1F", "note": "(stereo not given)", "activity change, negative = cytotoxic": "6.4% [at 92.7 µM]"},
      {"compound": "COC(=O)Nc1nc2ccc(C(=O)c3ccc(F)cc3)cc2[nH]1", "activity change, negative = cytotoxic": "-5.55%"},
      {"compound": "CC(O)C1C(=O)N2C(C(=O)O)=C(SC3CNC(C(=O)N(C)C)C3)C(C)C12", "note": "(stereo not given)", "activity change, negative = cytotoxic": "-1.48%"},
      {"compound": "COc1cccc2c(NCc3ccccc3)nc(-n3c(N)nc4ccccc43)nc12", "activity change, negative = cytotoxic": "9.09%"},
      {"compound": "NC(=O)Nc1cc(-c2cccc(F)c2)sc1C(=O)N[C@H]1CCCNC1", "activity change, negative = cytotoxic": "2.83%"},
      {"compound": "CCOc1ccccc1OCCNC(C)Cc1ccc(OC)c(S(N)(=O)=O)c1", "note": "(stereo not given)", "activity change, negative = cytotoxic": "-14%"},
      {"compound": "Cc1cc(Nc2ncnc3ccc(-c4ccc(CNCCS(C)(=O)=O)o4)cc23)ccc1Oc1ccn2ncnc2c1", "activity change, negative = cytotoxic": "-11.4%"},
      {"compound": "COc1cc2c(Nc3ccc(NC(=O)c4ccccc4)cc3)ncnc2cc1OCCCN1CCOCC1", "activity change, negative = cytotoxic": "11.5%"},
      {"compound": "CCOC(=O)C1=C(C)NC2=C(C(=O)CC(C)(C)C2)C1c1ccc(-c2ccccc2)cc1", "note": "(stereo not given)", "activity change, negative = cytotoxic": "-8.09%"},
      {"compound": "CNC(=O)c1c(F)cccc1Nc1nc(Nc2cc3c(cc2OC)CCN3C(=O)CN(C)C)nc2[nH]ccc12", "activity change, negative = cytotoxic": "21.3%"},
      {"compound": "COc1ccc(-n2nc(C(N)=O)c3c2C(=O)N(c2ccc(N4CCCCC4=O)cc2)CC3)cc1", "activity change, negative = cytotoxic": "-1.94%"},
      {"compound": "COc1cc2c(Oc3ccc(-c4cnc(Nc5ccc(F)cc5)n(C)c4=O)cc3F)ccnc2cc1OCCCN1CCOCC1", "Potency": "23.5 µM (active)"},
      {"compound": "Cc1ccc(CN2CCNCC2)cc1NC(=O)CNc1ccc(F)c(F)c1", "activity change, negative = cytotoxic": "-0.626%"},
      {"compound": "Cc1c(CN2CCN(S(C)(=O)=O)CC2)sc2c(N3CCOCC3)nc(-c3cnc(N)nc3)nc12", "Potency": "0.209 µM (active)"},
      {"compound": "Cc1c(NC(=O)OC[C@@H]2COCCN2)cn2ncnc(Nc3ccc4c(cnn4Cc4cccc(F)c4)c3)c12", "activity change, negative = cytotoxic": "-4.34%"},
      {"compound": "Cc1c(Cn2c(C)nc3c(C(=O)O)cc(N4CCOCC4)cc32)cccc1C(F)(F)F", "activity change, negative = cytotoxic": "-20.2%"},
      {"compound": "NC1(Cc2ccc(Cl)cc2)CCN(c2ncnc3[nH]ccc23)CC1", "activity change, negative = cytotoxic": "-11.6%"},
      {"compound": "C=CC(=O)Nc1cc2c(Nc3ccc(F)c(Cl)c3)ncnc2cc1C#CC(C)(C)N1CCN(C)CC1", "activity change, negative = cytotoxic": "-3.36%"},
      {"compound": "Nc1ccn([C@@H]2CS[C@H](CO)O2)c(=O)n1", "activity change, negative = cytotoxic": "15.2% [at 92.7 µM]"},
      {"compound": "Cc1cn(-c2cc(NC(=O)c3ccc(C)c(Nc4nccc(-c5cccnc5)n4)c3)cc(C(F)(F)F)c2)cn1", "activity change, negative = cytotoxic": "11.2%"},
      {"compound": "CC(C)C[C@H](NC(=O)CNC(=O)c1cc(Cl)ccc1Cl)B(O)O", "Potency": "1.05 µM (active)"},
      {"compound": "CCN(CC)CCCCNc1ncc2cc(-c3cc(OC)cc(OC)c3)c(NC(=O)NC(C)(C)C)nc2n1", "Potency": "29.6 µM (active)"},
      {"compound": "Cc1cccc(C=NNc2cc(N3CCOCC3)nc(OCCc3ccccn3)n2)c1", "activity change, negative = cytotoxic": "14%"},
      {"compound": "COc1cccc(Nc2c(C(N)=O)cnc3c(C)cc(S(=O)(=O)c4cccc(C(=O)N(C)C)c4)cc23)c1", "activity change, negative = cytotoxic": "-4.71% [at 16.1 µM]"},
      {"compound": "CCC[C@H](NC(=O)C(C#N)=Cc1cccc(Br)n1)c1ccccc1", "activity change, negative = cytotoxic": "-13.3%"}
    ]}
  ]
}
